Measurements taken from PubChem BioAssay.
The source made the active and inactive calls.

Key:
Albumin (Bos taurus) = Albumin (Bos taurus) (UniProt P02769); test: compounds binding labelled BSA control protein – biochemical, small-molecule microarray, Alexa647 label, 635/667 nm fluorescence, artefact control for SMM control protein annotation, profiling panel (AID 1118); settings: BSA-A647 binding, fluorescence 635 nm, higher = more signal;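 further: score merges 667 nm emission intensity and signal-to-noise per printed compound spot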
Albumin (Bos taurus), sequence (P02769 whole entry, looked up): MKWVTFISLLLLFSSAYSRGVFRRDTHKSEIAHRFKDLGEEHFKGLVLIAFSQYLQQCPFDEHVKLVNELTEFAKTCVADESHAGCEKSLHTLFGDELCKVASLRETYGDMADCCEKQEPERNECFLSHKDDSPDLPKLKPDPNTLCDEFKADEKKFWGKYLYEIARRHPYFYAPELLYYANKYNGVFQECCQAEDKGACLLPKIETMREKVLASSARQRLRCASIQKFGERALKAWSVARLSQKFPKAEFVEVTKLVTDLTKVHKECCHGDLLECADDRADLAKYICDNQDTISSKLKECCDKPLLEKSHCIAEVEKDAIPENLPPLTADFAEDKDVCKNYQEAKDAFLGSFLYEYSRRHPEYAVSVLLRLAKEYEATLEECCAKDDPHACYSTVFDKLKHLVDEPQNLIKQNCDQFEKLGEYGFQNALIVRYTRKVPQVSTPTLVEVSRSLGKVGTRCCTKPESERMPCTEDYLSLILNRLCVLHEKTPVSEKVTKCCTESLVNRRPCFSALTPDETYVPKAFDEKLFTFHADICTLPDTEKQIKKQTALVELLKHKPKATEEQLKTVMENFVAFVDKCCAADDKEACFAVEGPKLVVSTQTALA

[1] = probe aXIP binding to arrayed compounds – biochemical, NeuroSMM set, 635/667 nm fluorescence, primary screen (AID 1119); settings: small-molecule microarray, higher = more signal, called active from +8 up or from −8 down;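 further: probe is the protein aXip251-270 applied at 1 µg/mL to compound-printed slides; binding of probe to printed compounds measured as 667 nm fluorescence plus signal to noise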
[2] = probe aNOTCH3 binding on compound microarray – biochemical, small-molecule microarray, 635/667 nm fluorescence, primary screen (AID 1120); settings: higher = more signal;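 further: probe is a biotin-tagged antibody raised against NOTCH3 rather than NOTCH3 protein; score merges spot fluorescence near 667 nm with spot signal to noise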
[3] = probe aNOTCH2 binding on compound microarray – biochemical, small-molecule microarray, 635/667 nm fluorescence, primary screen (AID 1121); settings: higher = more signal;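 further: score merges feature fluorescence read at 667 nm with its signal to noise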
[4] = target: Carbonic anhydrase 2 (Homo sapiens) (UniProt P00918); test: compounds binding carbonic anhydrase 2 – biochemical, small-molecule microarray, Alexa647-labelled CAII, profiling panel (AID 1122); settings: CAII-A647 binding fluorescence, higher = more signal
[5] = COS7 lysate on small-molecule microarray, probe aHis, 635 nm (AID 1123); settings: COS7 cell lysate, fluorescence, higher = more signal;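 further: z-score combines 667nm fluorescence intensity with signal-to-noise per printed compound spot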
[6] = probe aLAP1 signal on lysate-treated microarray – cell lysate, small-molecule microarray, COS7 lysate, primary screen (AID 1124); settings: probe aLAP1, fluorescence, higher = more signal;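 further: lysate comes from COS7 cells expressing LAP1 and is applied at 0.3 µg/mL; score merges spot fluorescence near 667 nm with signal-to-noise over triplicate slides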
Sam68 (KHDRBS1) = test: compounds binding KHDRBS1 protein – biochemical, small-molecule microarray, 635 nm fluorescence, primary screen (AID 1125); settings: higher = more signal;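 further: score merges 667 nm channel intensity with signal to noise over triplicate slides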
[7] = tested on: Chordin-like protein 2 (CHRDL2); test: compounds binding chordin-like 2 – biochemical, small-molecule microarray, 635 nm fluorescence, primary screen (AID 1126); settings: fluorescence 635 nm, higher = more signal;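 further: printed compound slides probed with Chrdl2 protein at 4 µg/mL for 1 h at 4 C; score merges 667 nm emission intensity with signal to noise over three replicate slides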
[8] = target: Concanavalin-A (Canavalia ensiformis) (UniProt P02866); test: compounds binding concanavalin A lectin – biochemical, small-molecule microarray, Alexa647 label, 635 nm, artefact control for SMM control protein annotation, primary screen (AID 1127); settings: ConA-A647 binding fluorescence, higher = more signal;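 further: z combines 667 nm emission intensity with signal-to-noise across three replicate slides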
Concanavalin-A (Canavalia ensiformis), sequence (P02866 whole entry, looked up): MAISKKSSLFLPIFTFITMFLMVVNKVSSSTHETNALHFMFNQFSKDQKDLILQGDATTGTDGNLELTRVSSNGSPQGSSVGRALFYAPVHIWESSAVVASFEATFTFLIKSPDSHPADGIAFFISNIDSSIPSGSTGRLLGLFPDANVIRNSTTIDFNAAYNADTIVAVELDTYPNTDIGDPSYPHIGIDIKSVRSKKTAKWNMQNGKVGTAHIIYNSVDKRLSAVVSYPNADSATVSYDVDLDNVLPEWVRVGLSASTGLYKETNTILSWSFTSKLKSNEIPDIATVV

[9] = compounds binding Alexa647 anti-His antibody – biochemical, small-molecule microarray, 635 nm fluorescence, artefact control for SMM control protein annotation, primary screen (AID 1128); settings: higher = more signal;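 further: score merges feature fluorescence with signal-to-noise for each printed compound spot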
[10] = tested on: Human papillomavirus type 1a E7 protein (residues 1-88); test: HPV1a E7 small-molecule binders, primary screen, biochemical, small-molecule microarray, residues 1-88, 635 nm (AID 1129); settings: small-molecule microarray binding, fluorescence 635 nm; higher = more signal
[11] = target: Focal adhesion kinase 1 (Homo sapiens) (UniProt Q05397); test: PTK2 protein binding on printed compound slides – biochemical, small-molecule microarray, 635/667 nm fluorescence, BSA, DTT, primary screen (AID 1130); settings: 635 nm fluorescence, higher = more signal;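 further: composite of spot emission at 667 nm and signal to noise over triplicate slides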
Focal adhesion kinase 1 (Homo sapiens), sequence (Q05397 whole entry, looked up): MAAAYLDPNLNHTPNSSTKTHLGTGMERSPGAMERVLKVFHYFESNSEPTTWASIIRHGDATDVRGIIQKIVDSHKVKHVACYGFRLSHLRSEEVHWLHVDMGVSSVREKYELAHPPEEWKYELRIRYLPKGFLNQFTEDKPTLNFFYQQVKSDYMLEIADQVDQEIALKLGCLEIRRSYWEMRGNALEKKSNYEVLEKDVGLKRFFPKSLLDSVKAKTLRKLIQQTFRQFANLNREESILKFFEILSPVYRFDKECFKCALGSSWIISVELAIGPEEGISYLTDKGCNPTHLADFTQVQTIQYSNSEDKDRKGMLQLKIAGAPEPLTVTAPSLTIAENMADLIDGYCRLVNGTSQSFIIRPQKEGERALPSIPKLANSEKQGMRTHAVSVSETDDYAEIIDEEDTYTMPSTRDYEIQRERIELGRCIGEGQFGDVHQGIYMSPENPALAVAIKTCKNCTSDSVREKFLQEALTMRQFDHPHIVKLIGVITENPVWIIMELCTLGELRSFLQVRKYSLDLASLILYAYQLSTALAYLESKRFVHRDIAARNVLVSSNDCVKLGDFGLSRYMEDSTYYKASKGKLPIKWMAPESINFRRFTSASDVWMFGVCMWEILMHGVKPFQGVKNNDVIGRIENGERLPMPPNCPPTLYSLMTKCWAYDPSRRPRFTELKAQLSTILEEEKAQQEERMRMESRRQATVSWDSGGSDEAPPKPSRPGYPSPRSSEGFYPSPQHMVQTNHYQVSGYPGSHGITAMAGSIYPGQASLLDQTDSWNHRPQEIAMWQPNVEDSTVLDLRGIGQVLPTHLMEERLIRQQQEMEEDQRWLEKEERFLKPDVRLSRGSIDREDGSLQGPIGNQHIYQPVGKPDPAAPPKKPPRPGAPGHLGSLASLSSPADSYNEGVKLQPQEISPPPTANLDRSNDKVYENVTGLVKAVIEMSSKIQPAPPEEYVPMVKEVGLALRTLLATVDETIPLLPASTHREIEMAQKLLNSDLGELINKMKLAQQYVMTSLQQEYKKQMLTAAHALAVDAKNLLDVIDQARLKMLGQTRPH

[12] = tested on: Fibrinogen (Alexa647-labelled); test: Alexa647-fibrinogen binding to printed small molecules – biochemical, small-molecule microarray, 635/667 nm fluorescence, artefact control for SMM control-protein annotation, profiling panel (AID 1131); settings: fibrinogen-A647 binding fluorescence, higher = more signal;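 further: z-score merges 667 nm fluorescence with per-spot signal-to-noise over triplicate slides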
[13] = target: Follistatin (Homo sapiens) (UniProt P19883); test: FST protein binding to printed compounds – biochemical, small-molecule microarray, 635/667 nm fluorescence, primary screen (AID 1132); settings: 635 nm fluorescence, higher = more signal
Follistatin (Homo sapiens), sequence (P19883 whole entry, looked up): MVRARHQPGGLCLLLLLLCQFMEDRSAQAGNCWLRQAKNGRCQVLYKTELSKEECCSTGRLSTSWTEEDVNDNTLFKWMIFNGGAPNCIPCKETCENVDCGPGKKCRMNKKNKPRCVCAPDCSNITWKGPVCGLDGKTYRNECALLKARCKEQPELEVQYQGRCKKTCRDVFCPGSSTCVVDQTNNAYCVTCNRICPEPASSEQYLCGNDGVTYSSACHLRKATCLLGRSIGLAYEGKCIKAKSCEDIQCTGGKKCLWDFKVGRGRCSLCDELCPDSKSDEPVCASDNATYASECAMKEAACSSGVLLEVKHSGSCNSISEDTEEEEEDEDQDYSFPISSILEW

[14] = target: Fibroblast growth factor 2 (Homo sapiens) (UniProt P09038); test: basic fibroblast growth factor binding to printed compounds – biochemical, small-molecule microarray, 635/667 nm fluorescence, primary screen (AID 1133); settings: FGF2, fluorescence 635/667, higher = more signal
Fibroblast growth factor 2 (Homo sapiens), sequence (P09038 whole entry, looked up): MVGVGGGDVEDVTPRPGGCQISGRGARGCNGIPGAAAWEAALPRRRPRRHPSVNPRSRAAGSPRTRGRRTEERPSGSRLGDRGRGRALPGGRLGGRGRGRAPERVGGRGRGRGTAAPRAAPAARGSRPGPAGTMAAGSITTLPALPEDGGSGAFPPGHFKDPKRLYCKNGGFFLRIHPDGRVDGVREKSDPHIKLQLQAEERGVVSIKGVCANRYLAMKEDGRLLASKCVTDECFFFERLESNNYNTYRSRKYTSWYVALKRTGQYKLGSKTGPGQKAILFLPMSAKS

[15] = JC-1 mitochondrial potential readout, lung cancer cells – cell-based, A549, JC-1 fluorescence, basal, 24 h, 100 nL, profiling panel (AID 1138); settings: higher = more signal;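 further: A549 lung adenocarcinoma cells under basal conditions with no added stimulus; test concentration not given here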
Lefty1 = Lefty1 protein binding to printed compounds – biochemical, small-molecule microarray, 635/667 nm fluorescence, primary screen (AID 1139); settings: fluorescence 635/667, higher = more signal
[16] = tested on: wheat germ agglutinin (Triticum aestivum), Alexa647-labelled; test: Alexa647-WGA lectin binding to printed small molecules – biochemical, small-molecule microarray, 635/667 nm fluorescence, artefact control for SMM control-protein annotation, profiling panel (AID 1140); settings: WGA-A647 binding, 635 nm fluorescence, higher = more signal;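 further: score merges 667 nm feature emission with signal to noise over triplicate slides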
[17] = target: Luciferin 4-monooxygenase (Photinus pyralis) (UniProt P08659); test: inhibition of purified Photinus pyralis luciferase – biochemical, luminescence, purified enzyme, 2006 set, primary screen (AID 1141); settings: purified firefly luciferase, SteadyGlo luminescence, 30 min; higher = more signal, called active from +8 up or from −8 down;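 further: cell-free assay with purified firefly luciferase at 100 ng per well in PBS; test concentration not given here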
Luciferin 4-monooxygenase (Photinus pyralis), sequence (P08659 whole entry, looked up): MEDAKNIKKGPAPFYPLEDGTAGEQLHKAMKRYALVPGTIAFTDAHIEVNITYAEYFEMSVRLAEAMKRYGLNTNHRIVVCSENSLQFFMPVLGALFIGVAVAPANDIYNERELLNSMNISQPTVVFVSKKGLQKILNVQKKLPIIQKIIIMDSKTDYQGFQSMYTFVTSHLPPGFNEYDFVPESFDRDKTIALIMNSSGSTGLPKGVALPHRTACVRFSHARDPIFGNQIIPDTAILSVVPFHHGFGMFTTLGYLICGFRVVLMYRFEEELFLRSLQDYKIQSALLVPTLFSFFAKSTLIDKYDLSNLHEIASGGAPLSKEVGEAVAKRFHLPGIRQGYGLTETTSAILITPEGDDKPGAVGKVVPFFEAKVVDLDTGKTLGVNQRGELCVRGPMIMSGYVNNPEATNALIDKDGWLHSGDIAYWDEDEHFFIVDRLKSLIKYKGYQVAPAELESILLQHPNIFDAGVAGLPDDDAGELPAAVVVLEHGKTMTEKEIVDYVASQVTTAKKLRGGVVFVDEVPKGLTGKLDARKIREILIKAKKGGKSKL

Structure (SMILES) | composite z-score (Albumin (Bos taurus)) | composite Z-score [1] | composite z-score [2] | composite z-score [3] | composite z-score [4] | composite z-score [5] | composite z-score [6] | composite z-score (Sam68 (KHDRBS1)) | composite z-score [7] | composite z-score [8] | composite z-score [9] | composite z-score [10] | composite z-score [11] | composite z-score [12] | composite z-score [13] | composite z-score [14] | z-score [15] | composite z-score (Lefty1) | composite z-score [16] | z-score [17]
CO[C@H]1O[C@H](CO)[C@@H](OC(=O)Nc2cccc(F)c2)[C@H](OC(=O)Nc2ccc3c(c2)OCO3)[C@@H]1OC(=O)Nc1ccc2c(c1)OCO2 | 0.364 | 0.942 (inactive) | 0.15 | -0.0247 | 0.753 | 1.64 | 0.678 | 1.32 | 0.149 | 0.708 | 2.61 | 1.29 | 0.243 | 0.973 | 1.25 | 0.217 | -0.307 | 0.278 | 0.654 | -4.46 (inactive)
CCCCC(=C=CC[C@H](O)c1ccccc1OCCO)CCO | 0.0552 | 0.849 (inactive) | -0.16 | -0.164 | 0.524 | 1.91 | 0.0655 | 0.597 | -0.336 | -0.14 | 2.08 | 0.118 | 0.0679 | -0.472 | 0.689 | 0.749 | -0.378 | 0.342 | -0.298 | 0.207 (inactive)
CCCNC(=O)[C@@]1(Sc2ccc(C)cc2)CC(=O)N(Cc2cc(C(F)(F)F)cc(C(F)(F)F)c2)[C@@H]1c1ccc(CO)cc1 | -0.919 | -0.0135 (inactive) | -0.163 | -0.169 | 0.504 | 0.506 | -0.0318 | -0.528 | -1.11 | -0.149 | 2.59 | -0.0696 | -0.251 | -0.452 | -0.245 | -0.375 | -0.328 | -0.675 | -0.037 | -0.297 (inactive)
Cc1ccc(S[C@]2(C(=O)NCc3ccccc3)CC(=O)N(Cc3ccccc3Cl)[C@@H]2c2ccc(CO)cc2)cc1 | -0.447 | -0.608 (inactive) | -0.511 | -0.149 | 0.762 | 0.397 | 0.197 | 0.472 | -0.78 | 0.439 | 1.29 | -0.561 | -0.0881 | -0.919 | -0.181 | -0.756 | -0.387 | -0.423 | -0.3 | 0.718 (inactive)
COc1cc(Cc2cc3c(c(CCc4ccccc4)n2)[Si](C(C)C)(C(C)C)O[C@H]3c2ccccc2)cc(OC)c1OC | -0.405 | -0.0849 (inactive) | -0.15 | -0.181 | -0.128 | -0.178 | -0.177 | -0.361 | 0.06 | 0.562 | -0.133 | -1.36 | -0.114 | 0.0047 | 0.214 | -0.392 | -1.64 | -0.261 | -0.192 | -0.0946 (inactive)
CO[C@H]1O[C@H](CO)[C@@H](OC(=O)CCc2ccccc2)[C@@H]2OC(=O)[C@@H](Cc3ccc4ccccc4c3)C/C=C/C[C@H](Cc3ccc4ccccc4c3)C(=O)O[C@@H]12 | 0.199 | 0.128 (inactive) | -0.21 | -0.172 | 0.191 | 1.18 | 0.273 | -0.183 | -1.34 | 0.208 | 0.0781 | 0.0444 | 0.138 | -0.142 | -0.564 | -0.512 | 1.98 | -0.346 | -0.228 | -0.958 (inactive)
O=C1NC(=O)C2C1C=CC(C(O)C1CCCCC1)N2Nc1ccccn1 (stereo not given) | 0.516 | 0.468 (inactive) | 0.0351 | -0.0422 | 0.827 | 1.36 | -0.636 | 0.233 | 0.342 | 0.898 | 0.279 | 0.688 | 0.113 | 0.177 | 0.597 | 0.205 | 0.517 | 0.119 | 0.149 | -0.224 (inactive)
CCOC(=O)C1=CCC(c2cccn2C(=O)OC(C)(C)C)N(S(=O)(=O)c2ccc(C)cc2)C1 (stereo not given) | 0.871 | 0.76 (inactive) | 0.17 | 0.0351 | 0.523 | 2.82 | 0.421 | 0.948 | 0.551 | 0.722 | 1.86 | 1.21 | 0.42 | 0.827 | 1.13 | 0.433 | 1.22 | 0.498 | 1.2 | -0.997 (inactive)
COc1c(C)cc(-c2nc(-c3ccccc3)c3c(c2C)CO[Si]3(C(C)C)C(C)C)cc1C | -0.116 | 0.257 (inactive) | 0.178 | -0.0048 | -0.0127 | 0.275 | -0.314 | 0.214 | 0.264 | -0.53 | -0.0017 | 0.223 | 0.0945 | 0.42 | 0.62 | 0.376 | 0.87 | 0.53 | -0.0784 | 0.722 (inactive)
COCCOC(=O)N1C(=O)[C@@]2(c3cc(C#CCC(C(=O)OC)C(=O)OC)ccc31)[C@H](c1ccc(O)cc1)N1[C@H](c3ccccc3)[C@H](c3ccccc3)OC(=O)[C@H]1[C@@H]2C(=O)N1CCc2cc(OC)c(OC)cc2C1 | -0.0894 | -0.262 (inactive) | 0.147 | -0.0166 | 0.378 | 1.12 | 0.761 | 1.29 | 0.242 | 0.903 | 2.46 | 1.2 | 0.362 | 0.741 | 1.27 | 1.26 | 0.627 | 0.633 | 0.801 | -1.05 (inactive)
COc1ccc(C(=O)Nc2ccc(CN3C(=O)[C@]4(O[C@H](CC(=O)N(CCO)Cc5ccccc5)[C@@H]([Si](C)(C)c5ccc(OC)cc5)[C@@H]4C)c4ccccc43)cc2)cc1 | -0.622 | -0.21 (inactive) | -0.0288 | -0.193 | 0.541 | 1.58 | 1.62 | 1.35 | 1.18 | 0.905 | 0.122 | 1.14 | 0.677 | 0.375 | 1.25 | 1.31 | -0.474 | 1.32 | 0.162 | 0.505 (inactive)
